In the supplement of paper PMC11732987, “Enantioselective OTUD7B fragment discovery through chemoproteomics screening and high-throughput optimisation” (Communications Chemistry, 2025):

Columns and labels:
Experiment in all cases: log2 ratio of Biotin-Ahx-Ub-VS probe labelling (fragment/DMSO); higher = less target engagement (more negative = stronger competition), active = hit call of the paper (q ≤ 0.05, log2 ratio ≤ -1)
Settings in all cases: compound concentration: 200 uM; treatment time: 3 h
OTUD6B = molecular target: T1, OTUD6B (UniProt Q8N6M0)
T1 sequence (whole entry): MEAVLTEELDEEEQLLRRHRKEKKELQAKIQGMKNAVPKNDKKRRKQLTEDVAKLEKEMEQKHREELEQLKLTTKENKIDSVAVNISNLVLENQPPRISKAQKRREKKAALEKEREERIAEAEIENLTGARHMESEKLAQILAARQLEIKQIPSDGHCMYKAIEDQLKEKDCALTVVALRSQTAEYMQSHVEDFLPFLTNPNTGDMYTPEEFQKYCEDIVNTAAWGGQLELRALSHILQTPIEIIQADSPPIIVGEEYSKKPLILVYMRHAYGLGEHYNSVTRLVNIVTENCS
In short: (§1)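 Fragment (200 µM) or vehicle was incubated for 3 h with triplicate HEK293T lysate samples of 495 µg, which were then treated with Biotin-Ahx-Ub-VS at 0.5 µM final for 1 h. Labelled DUBs were enriched on NeutrAvidin, digested with LysC and trypsin, and analysed by diaPASEF LC-MS/MS. Values are average log2 fragment/vehicle ratios from an unpaired t-test on global-median-normalised Spectronaut label-free quantities, using proteins with ≥2 unique peptides.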

OTUD7B = molecular target: T2, OTUD7B (UniProt Q6GQQ9)
T2 sequence (whole entry): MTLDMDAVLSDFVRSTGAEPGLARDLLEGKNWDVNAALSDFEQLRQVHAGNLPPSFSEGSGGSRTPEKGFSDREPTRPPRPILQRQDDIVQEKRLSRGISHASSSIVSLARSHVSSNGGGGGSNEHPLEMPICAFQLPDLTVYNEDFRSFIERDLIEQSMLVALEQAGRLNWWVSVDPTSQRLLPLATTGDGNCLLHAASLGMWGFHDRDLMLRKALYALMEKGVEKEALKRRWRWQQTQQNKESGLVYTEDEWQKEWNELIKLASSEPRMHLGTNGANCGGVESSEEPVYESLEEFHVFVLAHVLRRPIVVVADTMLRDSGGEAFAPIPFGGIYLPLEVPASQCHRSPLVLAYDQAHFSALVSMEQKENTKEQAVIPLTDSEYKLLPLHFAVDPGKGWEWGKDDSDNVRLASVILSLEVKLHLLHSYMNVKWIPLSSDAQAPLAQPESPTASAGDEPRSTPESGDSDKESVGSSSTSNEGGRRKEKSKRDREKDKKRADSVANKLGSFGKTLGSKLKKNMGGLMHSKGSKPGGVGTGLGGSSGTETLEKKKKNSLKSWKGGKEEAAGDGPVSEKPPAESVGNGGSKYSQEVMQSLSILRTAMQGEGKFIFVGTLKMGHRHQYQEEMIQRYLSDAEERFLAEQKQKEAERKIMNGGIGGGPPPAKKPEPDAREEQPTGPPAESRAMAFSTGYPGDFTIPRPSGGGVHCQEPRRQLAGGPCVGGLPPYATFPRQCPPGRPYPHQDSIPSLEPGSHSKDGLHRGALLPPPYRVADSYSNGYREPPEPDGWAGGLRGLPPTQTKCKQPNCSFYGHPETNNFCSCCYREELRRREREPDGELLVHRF
In short: as §1

PRPF8 = PRPF8 (UniProt Q6P2Q9)
In short: as §1

PSMD7 = molecular target: T3, PSMD7 (UniProt P51665)
T3 sequence (whole entry): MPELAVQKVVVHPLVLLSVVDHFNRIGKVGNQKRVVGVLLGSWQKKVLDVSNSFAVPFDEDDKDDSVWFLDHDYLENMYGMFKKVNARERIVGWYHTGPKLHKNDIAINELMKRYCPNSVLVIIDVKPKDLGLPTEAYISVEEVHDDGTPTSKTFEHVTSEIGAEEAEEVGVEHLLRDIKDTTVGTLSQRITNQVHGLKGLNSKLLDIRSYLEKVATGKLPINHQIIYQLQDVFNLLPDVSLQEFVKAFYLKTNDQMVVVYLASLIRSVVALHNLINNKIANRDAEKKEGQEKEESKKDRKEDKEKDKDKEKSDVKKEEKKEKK
In short: as §1

UCHL1 = UCHL1 (UniProt P09936)
UCHL1, sequence (P09936 whole entry, looked up): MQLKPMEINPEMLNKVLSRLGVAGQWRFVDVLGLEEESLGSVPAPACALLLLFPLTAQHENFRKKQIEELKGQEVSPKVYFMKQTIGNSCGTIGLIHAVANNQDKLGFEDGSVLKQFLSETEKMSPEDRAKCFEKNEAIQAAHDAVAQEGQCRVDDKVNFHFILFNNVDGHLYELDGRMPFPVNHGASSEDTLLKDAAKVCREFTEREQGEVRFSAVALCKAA
In short: as §1

UCHL3 = molecular target: T4, UCHL3 (UniProt P15374)
T4 sequence (whole entry): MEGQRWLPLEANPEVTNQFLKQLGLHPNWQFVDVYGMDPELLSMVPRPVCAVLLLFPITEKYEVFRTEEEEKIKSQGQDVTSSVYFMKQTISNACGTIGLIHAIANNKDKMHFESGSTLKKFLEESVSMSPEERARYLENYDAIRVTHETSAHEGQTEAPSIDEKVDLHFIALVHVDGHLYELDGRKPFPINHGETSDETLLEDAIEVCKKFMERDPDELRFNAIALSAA
In short: as §1

UCHL5 = molecular target: T5, UCHL5 (UniProt Q9Y5K5)
T5 sequence (whole entry): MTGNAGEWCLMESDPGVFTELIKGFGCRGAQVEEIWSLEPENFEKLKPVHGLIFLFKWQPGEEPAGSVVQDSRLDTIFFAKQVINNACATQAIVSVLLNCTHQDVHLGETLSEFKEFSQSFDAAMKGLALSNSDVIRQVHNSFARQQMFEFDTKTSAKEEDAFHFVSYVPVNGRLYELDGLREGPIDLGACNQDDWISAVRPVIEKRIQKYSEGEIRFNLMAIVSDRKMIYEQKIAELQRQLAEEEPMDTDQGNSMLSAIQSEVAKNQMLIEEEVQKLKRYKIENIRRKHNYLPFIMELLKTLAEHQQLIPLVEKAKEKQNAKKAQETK
In short: as §1

USP10 = USP10 (UniProt Q14694)
USP10, sequence (Q14694 whole entry): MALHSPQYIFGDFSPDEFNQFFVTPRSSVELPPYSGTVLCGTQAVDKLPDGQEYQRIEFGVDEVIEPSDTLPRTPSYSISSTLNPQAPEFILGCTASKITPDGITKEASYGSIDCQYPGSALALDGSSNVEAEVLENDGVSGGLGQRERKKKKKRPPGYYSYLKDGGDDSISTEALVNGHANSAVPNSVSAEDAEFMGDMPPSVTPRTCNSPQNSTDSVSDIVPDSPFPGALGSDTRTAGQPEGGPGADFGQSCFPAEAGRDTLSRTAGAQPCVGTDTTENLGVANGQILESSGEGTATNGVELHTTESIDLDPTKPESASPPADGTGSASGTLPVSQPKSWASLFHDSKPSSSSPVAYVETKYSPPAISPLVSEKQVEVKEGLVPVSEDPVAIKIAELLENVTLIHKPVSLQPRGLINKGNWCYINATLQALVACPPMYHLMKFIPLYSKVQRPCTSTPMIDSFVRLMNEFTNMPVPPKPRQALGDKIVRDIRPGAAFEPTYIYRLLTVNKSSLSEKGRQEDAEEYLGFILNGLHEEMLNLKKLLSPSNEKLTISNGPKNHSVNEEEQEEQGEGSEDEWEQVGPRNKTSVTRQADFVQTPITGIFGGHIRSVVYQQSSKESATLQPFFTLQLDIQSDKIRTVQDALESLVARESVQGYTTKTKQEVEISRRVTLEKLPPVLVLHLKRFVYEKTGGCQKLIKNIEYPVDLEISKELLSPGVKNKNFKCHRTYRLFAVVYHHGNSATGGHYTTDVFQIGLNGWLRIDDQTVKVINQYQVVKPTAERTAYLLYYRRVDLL
In short: as §1

USP15 = molecular target: T6, USP15 (UniProt Q9Y4E8)
T6 sequence (whole entry): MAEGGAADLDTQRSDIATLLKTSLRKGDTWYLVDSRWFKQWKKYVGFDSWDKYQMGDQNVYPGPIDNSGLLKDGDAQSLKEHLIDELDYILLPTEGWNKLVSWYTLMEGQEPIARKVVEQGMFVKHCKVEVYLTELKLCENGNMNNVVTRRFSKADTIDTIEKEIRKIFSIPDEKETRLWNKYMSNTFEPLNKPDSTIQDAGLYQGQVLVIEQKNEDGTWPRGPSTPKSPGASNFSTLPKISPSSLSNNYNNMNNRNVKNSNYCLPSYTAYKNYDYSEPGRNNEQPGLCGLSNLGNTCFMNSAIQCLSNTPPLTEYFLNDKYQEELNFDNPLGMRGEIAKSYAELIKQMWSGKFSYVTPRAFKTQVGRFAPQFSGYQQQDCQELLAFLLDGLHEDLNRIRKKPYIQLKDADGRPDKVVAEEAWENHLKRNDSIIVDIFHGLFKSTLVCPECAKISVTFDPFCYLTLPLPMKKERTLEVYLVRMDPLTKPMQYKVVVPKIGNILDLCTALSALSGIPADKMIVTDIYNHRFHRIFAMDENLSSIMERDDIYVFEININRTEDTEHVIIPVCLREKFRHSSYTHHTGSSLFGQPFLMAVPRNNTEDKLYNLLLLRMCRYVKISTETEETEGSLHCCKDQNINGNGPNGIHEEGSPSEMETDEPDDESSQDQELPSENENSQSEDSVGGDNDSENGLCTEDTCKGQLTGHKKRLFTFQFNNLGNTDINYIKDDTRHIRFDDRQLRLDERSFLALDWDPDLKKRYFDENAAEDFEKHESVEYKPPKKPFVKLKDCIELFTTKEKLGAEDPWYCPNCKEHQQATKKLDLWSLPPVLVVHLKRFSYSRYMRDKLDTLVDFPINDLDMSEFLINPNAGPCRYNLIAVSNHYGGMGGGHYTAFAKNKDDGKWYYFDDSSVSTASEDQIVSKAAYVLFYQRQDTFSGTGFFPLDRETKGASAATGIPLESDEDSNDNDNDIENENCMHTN
In short: as §1

USP16 = USP16 (UniProt Q9Y5T5)
USP16, sequence (Q9Y5T5 whole entry, looked up): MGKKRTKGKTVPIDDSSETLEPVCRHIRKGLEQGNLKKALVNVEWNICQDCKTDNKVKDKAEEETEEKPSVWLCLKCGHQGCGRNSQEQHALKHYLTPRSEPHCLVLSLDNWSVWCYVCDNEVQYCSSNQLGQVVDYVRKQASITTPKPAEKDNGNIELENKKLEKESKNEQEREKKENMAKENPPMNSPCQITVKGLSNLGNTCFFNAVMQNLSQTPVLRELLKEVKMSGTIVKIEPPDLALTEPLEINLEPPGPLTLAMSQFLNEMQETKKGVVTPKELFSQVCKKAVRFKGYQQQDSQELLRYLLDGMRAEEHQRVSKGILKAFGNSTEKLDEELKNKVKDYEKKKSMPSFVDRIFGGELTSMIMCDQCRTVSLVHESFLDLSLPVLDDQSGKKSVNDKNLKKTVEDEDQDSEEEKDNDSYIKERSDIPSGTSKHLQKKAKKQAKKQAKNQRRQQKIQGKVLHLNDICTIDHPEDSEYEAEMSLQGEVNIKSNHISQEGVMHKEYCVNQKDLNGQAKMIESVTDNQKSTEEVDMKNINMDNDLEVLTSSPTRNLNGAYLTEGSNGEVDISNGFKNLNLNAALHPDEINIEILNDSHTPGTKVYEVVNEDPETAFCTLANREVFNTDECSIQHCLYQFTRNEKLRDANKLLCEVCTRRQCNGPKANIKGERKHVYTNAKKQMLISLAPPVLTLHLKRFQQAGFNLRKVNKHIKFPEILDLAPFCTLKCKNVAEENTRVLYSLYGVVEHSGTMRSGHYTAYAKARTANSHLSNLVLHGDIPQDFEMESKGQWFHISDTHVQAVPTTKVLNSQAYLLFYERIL
In short: as §1

Measured: log2 ratio of Biotin-Ahx-Ub-VS probe labelling

CC1CN(c2ccc(NC(=O)CCl)cc2)CC(C)O1 (stereo not given)
active: UCHL1 -1.48
inactive: OTUD6B -0.241 | OTUD7B -0.313 | PRPF8 0.0099 | PSMD7 -0.00447 | UCHL3 0.00853 | UCHL5 -0.366 | USP10 -0.118 | USP15 -0.153 | USP16 -0.987
